Experimental data: PubChem BioAssay AID493240 (Broad Institute, 2011)
Hit rate of the full screen: of about 1,300 compounds, about 270 (21%) were called active. The rule behind the calls is not given here. A selection follows. Results with a measured potency or affinity are listed apart.

Assay: SK-MEL-5 parental cell viability loss, dose response, orthogonal assay for MITF inhibitor project, CellTiter-Glo, cherry-picked, set 3 (AID 493240)
Conditions: SK-MEL-5 viability, ATP luminescence (CellTiter-Glo), 24 h; series mostly up to 35 µM
In the case of Cc1ccc(-c2nc(-c3ccncc3)no2)cc1C, the outcome is reported as “inactive”. For CCOc1ccc(NC(=O)c2ccc3snnc3c2)cc1, the outcome was “inactive”. For Nc1ccccc1SC1CC(=O)N(c2ccc3c(c2)OCCO3)C1=O (stereo not drawn), the outcome was “inactive”. In the case of O=C(O)c1ccc(C(=O)Nc2ccc(F)cc2)cc1, the outcome is reported as “inactive”. For O=C(Nc1ccc([N+](=O)[O-])cc1)c1ccccc1, the outcome was “inactive”. In the case of COc1ccc2c(C)nc(Nc3nc(-c4ccccc4)cc(=O)[nH]3)nc2c1, the outcome is reported as “inactive”. With O=C(Cn1cc(/C=C\[N+](=O)[O-])c2ccccc21)Nc1ccccc1 the outcome was “inactive”. With Oc1cc(NCc2cccnc2)ccc1-c1nc2ccccc2o1 the outcome was “inactive”. For NCCN1C(=O)S/C(=C\c2ccc3c(c2)OCO3)C1=O, the outcome was “inactive”. For O=C(COC(=O)C1=COCCO1)Nc1c(F)cccc1F, the outcome was “inactive”. With O=C(C[n+]1cccc2ccccc21)c1ccc([N+](=O)[O-])cc1 the outcome was “inactive”. In the case of Cc1ccccc1Cn1c(=N)n(CC(=O)c2ccc([N+](=O)[O-])cc2)c2ccccc21, the outcome is reported as “inactive”. With N=c1n(CC(=O)c2ccc([N+](=O)[O-])cc2)c2ccccc2n1Cc1ccccc1Cl the outcome was “inactive”. In the case of N=c1n(CC(=O)c2ccc([N+](=O)[O-])cc2)c2ccccc2n1Cc1ccccc1, the outcome is reported as “inactive”. With CC(NC(=O)C12CC3CC(CC(C3)C1)C2)C(=O)NN=Cc1ccc([N+](=O)[O-])o1 (stereo not drawn) the outcome was “inactive”. For Cc1ccc(-n2nnnc2Sc2nc([N+](=O)[O-])nn2C)c(C)c1, the outcome was “inactive”. For O=C(O)c1cccc(COc2ccccc2Cl)c1, the outcome was “inactive”. With COc1ccc(O)c(/C=N/NC(=O)c2ccc(CSc3nc(C)cc(C)n3)cc2)c1 the outcome was “inactive”. For O=C(COc1ccc2c(c1)CCC2)N1CCc2ccccc21, the outcome was “inactive”. With O=S(=O)(c1ccc(F)cc1)c1snnc1-c1ccccc1 the outcome was “inactive”. For CCOc1ccc2nc(C)cc(Nc3cccc([N+](=O)[O-])c3)c2c1, the outcome was “inactive”. With COC(=O)c1ccc(Nc2cc(C)nc3ccc(C)cc23)cc1 the outcome was “inactive”. With COc1ccc(NC(C)C(=O)N/N=C/c2ccc([N+](=O)[O-])s2)cc1 (stereo not drawn) the outcome was “inactive”. With COc1ccc(NC(=O)CCC(=O)N/N=C/c2ccc([N+](=O)[O-])s2)cc1 the outcome was “inactive”. With O=[N+]([O-])c1c(NCCCO)cc(Sc2ccc(Cl)cc2)c2nonc12 the outcome was “inactive”. In the case of O=C(NCc1ccccc1)C(=O)Nc1cccc(C(=O)O)c1, the outcome is reported as “inactive”. For CC(=O)NC1=C(N(C)C2CCS(=O)(=O)C2)C(=O)c2ccccc2C1=O (stereo not drawn), the outcome was “inactive”. In the case of O=C(NC1CCCCC1)C(c1cccnc1)N(C(=O)CCl)c1ccc(F)cc1 (stereo not drawn), the outcome is reported as “inactive”. For O=C(NC1CCCCC1)C(c1cccnc1)N(C(=O)CCl)c1cccc(Cl)c1 (stereo not drawn), the outcome was “inactive”. For O=C(c1cc2ccccc2oc1=O)N(Cc1ccccc1)C1CCS(=O)(=O)C1 (stereo not drawn), the outcome was “inactive”. In the case of CCC(=O)NC(c1ccccc1OC)c1ccc2cccnc2c1O (stereo not drawn), the outcome is reported as “inactive”. In the case of Cc1ccc(C(=O)c2no[n+]([O-])c2C(=O)c2ccc(C)cc2)cc1, the outcome is reported as “inactive”. In the case of Cc1ccc(NC(=O)C2CCN(S(=O)(=O)c3c(C)noc3/C=C/c3ccco3)CC2)nc1, the outcome is reported as “inactive”. For Cc1[nH]nc(Nc2ccc(Br)cc2)c1[N+](=O)[O-], the outcome was “inactive”. For CC(C)(C)c1ccc(-c2noc(CCC(=O)NCC3CCCO3)n2)cc1 (stereo not drawn), the outcome was “inactive”. With Oc1ccccc1/C=N/Nc1cccc2cccnc12 the outcome was “inactive”. With O=C(CCCCC(=O)NN=Cc1ccccc1O)NN=Cc1ccccc1O the outcome was “inactive”. With Cn1cccc1-c1cc(C(=O)N/N=C/c2cc(Br)ccc2O)[nH]n1 the outcome was “inactive”. For O=C(N/N=C/c1cc(Br)ccc1O)c1ccncc1, the outcome was “inactive”. For COc1ccc(C(=O)NCCSc2ccccc2C)cc1, the outcome was “inactive”. With CCOc1ccc(NC(=O)c2ccccn2)cc1 the outcome was “inactive”. For CC(C)N=C(NS(=O)(=O)c1ccccc1)C(Cl)(Cl)Cl, the outcome was “inactive”. For O=C(Cn1cnc2ccccc2c1=O)Nc1ccc2c(c1)OCCO2, the outcome was “inactive”. For Cc1nn(C)cc1/C=C/C(=O)c1cccs1, the outcome was “inactive”. With Cc1ccn2c(Nc3ccccc3)c(-c3ccccn3)nc2c1 the outcome was “inactive”. For O=[N+]([O-])c1cc(C(F)(F)F)ccc1NCCc1ccccn1, the outcome was “inactive”. With COc1ccc(COC(=O)c2n[nH]c3ccccc23)cc1F the outcome was “inactive”. In the case of Cc1cc(Br)ccc1OCc1nc(-c2cccnc2)no1, the outcome is reported as “inactive”. With O=C(NC1CCCCCC1)c1cc2ccccc2oc1=O the outcome was “inactive”. For CCOC(=O)c1cc([N+](=O)[O-])c([N+](=O)[O-])cc1NC(C)=O, the outcome was “inactive”. For N/C(CS(=O)(=O)c1ccccn1)=N\OC(=O)c1ccccc1Cl, the outcome was “inactive”. For N/C(=N\OC(=O)c1ccccc1)c1ccccn1, the outcome was “inactive”. For O=C(Nc1ccc2c(c1)OCCO2)c1ccoc1, the outcome was “inactive”. In the case of COc1ccccc1NC(=O)c1cnc(SCC(=O)NCC2CCCO2)n(C)c1=O (stereo not drawn), the outcome is reported as “inactive”. In the case of COc1ccc(Cn2c(-c3ccc(C)cc3)c[n+]3ccccc23)cc1, the outcome is reported as “inactive”. For COc1ccc2oc(=O)c(C(=O)Nc3ccccc3C)cc2c1, the outcome was “inactive”. With CCC[n+]1c(C)sc2c3c(ccc21)CCCC3 the outcome was “inactive”. With O=C(Nc1ccccc1)C1Cc2ccccc2CN1C(=O)c1ccco1 (stereo not drawn) the outcome was “inactive”. For Cc1ccc(OCCNCc2ccccc2)c(C)c1, the outcome was “inactive”. With Cc1cc(Cl)ccc1NC(=O)c1ccc2c(c1)OCO2 the outcome was “inactive”. For CN(C)c1ccc(/C=C(\C#N)c2ccccn2)cc1, the outcome was “inactive”. For O=C1NC2c3c(I)sc(I)c3C(=O)C2O1 (stereo not drawn), the outcome was “inactive”. In the case of C/C(=N\Nc1cc(N2CCOCC2)ncn1)c1ccccc1, the outcome is reported as “inactive”. With O=C(Nc1ccccc1N1CCN(C(=O)c2ccccc2)CC1)c1ccc([N+](=O)[O-])o1 the outcome was “inactive”. With COc1ccccc1N1CCN(/N=C/c2cccc(Cl)c2)CC1 the outcome was “inactive”. For O=C(CS(=O)c1ccc(C(F)(F)F)cc1[N+](=O)[O-])Oc1ccccc1 (stereo not drawn), the outcome was “inactive”. For O=C(/C=C\c1ccccc1)NCC(=O)N/N=C/c1ccc(O)cc1O, the outcome was “inactive”. In the case of CCOC(=O)/C=c1/s/c(=C/c2ccc3cc(OC)ccc3c2)c(=O)n1CC(=O)NCC1CCCO1 (stereo not drawn), the outcome is reported as “inactive”. For CC(C)(C)C(=O)/C(=C/c1ccncc1)n1cncn1, the outcome was “inactive”. For c1ccc(OCc2nn3c(-c4ccccn4)nnc3s2)cc1, the outcome was “inactive”. In the case of O=C(N/N=C/c1ccccc1Cl)c1n[nH]c2c1CCCC2, the outcome is reported as “inactive”. For N#Cc1cnn2cc(CCN3CCOCC3)c(-c3ccc(F)cc3)nc12, the outcome was “inactive”. In the case of CCCCC(=O)N/C(N)=N/c1nc2ccccc2o1, the outcome is reported as “inactive”. For C=CCn1cccc(C(=O)Nc2ccc(C)c(Cl)c2)c1=O, the outcome was “inactive”. For N#C/C(C(=O)c1ccccc1)=C1/CCCCCN1, the outcome was “inactive”. For Cc1ccc2cc(NC(=O)Cc3ccccc3)ccc2n1, the outcome was “inactive”. In the case of Cc1cccc(/C=C2/Sc3ccc(C(=O)NCCN4CCCC4)cc3NC2=O)c1, the outcome is reported as “inactive”. With CCN1CCCC1CNC(=O)c1ccc2c(c1)NC(=O)/C(=C\c1ccc(OC)c(OC)c1)S2 (stereo not drawn) the outcome was “inactive”. With COc1cccc(/C=C2/Sc3ccc(C(=O)NCCN4CCCC4)cc3NC2=O)c1 the outcome was “inactive”. With CCN1CCN(CCCNC(=O)c2ccc3c(Cl)c4c(nc3c2)CCCC4)CC1 the outcome was “inactive”. For COc1ccc(/C=C2\Sc3ccc(C(=O)NCCN4CCCCCC4)cc3N(C)C2=O)cc1, the outcome was “inactive”. With CC1(C)CC(=O)c2cnc(N3CCc4ccccc43)nc2C1 the outcome was “inactive”. In the case of CC1=C/C(=N\NC(=S)Nc2cccnc2)CC(C)(C)C1, the outcome is reported as “inactive”. For CC(C)(C)NC(=O)CCN(/N=C/c1ccc([N+](=O)[O-])o1)C1=NS(=O)(=O)c2ccccc21, the outcome was “inactive”. In the case of O=C1CCC2S/C(=C/Nc3ccc(C(F)(F)F)cc3)C(=O)N12 (stereo not drawn), the outcome is reported as “inactive”. For Nc1nc2n[nH]nc2c(=O)[nH]1, the outcome was “inactive”. With CN1CCN(c2ccc(NC(=S)NC(=O)c3cccc4ccccc34)cc2)CC1 the outcome was “inactive”. For CCOc1ccc(-n2c(O)c(/C=N/Nc3nc(C)cc(C)n3)c3ccccc3c2=O)cc1, the outcome was “inactive”. In the case of O=C1N=C(N2CCOCC2)S/C1=C\C=C/c1ccccc1, the outcome is reported as “inactive”. For O=C(c1ccc(F)cc1)N1CCC(c2ccccc2)C1 (stereo not drawn), the outcome was “inactive”. With COc1ccc2c(c1OC)C(=O)N(c1ccc(C)cc1)C2 the outcome was “inactive”. With Cc1cnc(NC(=O)c2nn(C)cc2[N+](=O)[O-])s1 the outcome was “inactive”. In the case of Cn1cc([N+](=O)[O-])c(C(=O)Nc2cc(Oc3ccccc3)cc([N+](=O)[O-])c2)n1, the outcome is reported as “inactive”. In the case of Cc1ccc(-n2nnnc2CNC(=O)c2ccc([N+](=O)[O-])o2)cc1C, the outcome is reported as “inactive”. With CCc1cc(C=NC2CCCCC2)c(O)s1 the outcome was “inactive”. With Cc1ccc(-n2[nH]c(=O)c(-c3ccccn3)c2C)cc1 the outcome was “inactive”. For O=C(CSc1nc2ccccc2[nH]1)c1ccc2c(c1)OCO2, the outcome was “inactive”. In the case of O=C(Nc1ccc(Br)cc1)c1ccc2c(c1)OCO2, the outcome is reported as “inactive”. For CCc1ccc(-c2cc(C(=O)Nn3cnnc3)c3ccccc3n2)cc1, the outcome was “inactive”. With CCc1ccccc1NC(=O)CN(C)C(=O)Cn1ncc(Cl)c(Cl)c1=O the outcome was “inactive”. With CCOC(=O)c1[nH]cnc1N=Nc1c(O)ccc2ccccc12 the outcome was “inactive”. With O=C(N/N=C/c1ccc([N+](=O)[O-])o1)c1ccccc1-n1cccc1 the outcome was “inactive”. For O=[N+]([O-])c1ccc(/C=N/N=C/c2ccc([N+](=O)[O-])o2)o1, the outcome was “inactive”. With O=C(N/N=C/c1ccc([N+](=O)[O-])o1)c1sc2ccccc2c1Cl the outcome was “inactive”. In the case of O=C(Cn1ncc(Cl)c(Cl)c1=O)N1CCOCC1, the outcome is reported as “inactive”. With O=[N+]([O-])c1ccc(/C=N/Nc2ccnc3cc(Cl)ccc23)o1 the outcome was “inactive”. With COc1cc(OC)cc(C(=O)Nc2ccc3c(c2)OCCO3)c1 the outcome was “inactive”. For COc1cccc(NC(=O)Nc2cccc(C(=O)O)c2)c1, the outcome was “inactive”. In the case of C/C(=N/N=C(/C)c1cccs1)c1cccs1, the outcome is reported as “inactive”. With O=C(Nc1nc(-c2ccccn2)cs1)c1ccccc1-n1cnnn1 the outcome was “inactive”. In the case of COc1ccc(Br)cc1C(C[N+](=O)[O-])c1c(N)n(C)c(=O)n(C)c1=O (stereo not drawn), the outcome is reported as “inactive”. For O=C(CCC1CCCN(C(=O)c2cc3ccccc3o2)C1)NCc1ccc(F)c(F)c1 (stereo not drawn), the outcome was “inactive”. For CCOC(=O)c1sc(NC(=O)Nc2ccc(Cl)cc2)nc1C, the outcome was “inactive”.
